# Smad3 FoxH1 inh: blocks human Smad3 binding to FoxH1 peptide. TR-FRET Smad3/Dy647-FoxH1 peptide binding, europium anti-His. inhibition, % at 25 µM. 0.29% of 88,000 active. AID 630;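 active means compounds that reduce the energy-transfer binding signal between the protein and its labelled peptide by more than half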;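 further: 0% = Smad3 plus labelled peptide maximal FRET and 100% = peptide-only background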
# PostGolgi yeast: growth inhibition of a yeast mutant, post-Golgi transport screen; inhibition, % at 10 µM; post-Golgi transport phenotypic cell assay; 0.9% of 98,000 active; AID 739;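 further: yeast cells grown in 1536-well plates; yeast grown about 18 h at 30C before absorbance read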
# DAT uptake mod: modulates human dopamine transporter uptake under cocaine. B-score at 10 µM. 1.3% of 110,000 active. LLC-PK1 hDAT cells, [14C]-dopamine uptake with cocaine IC80; actives deviate in either direction;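 active means Z score or B-score, a plate-position-corrected score, falls beyond the plate's 99.7% confidence bounds, in either direction; inactive means both scores lie inside the 99.7% bounds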;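 further: scored against the spread of the other compound wells on the same plate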
# Target sequence (Q01959 whole entry, looked up): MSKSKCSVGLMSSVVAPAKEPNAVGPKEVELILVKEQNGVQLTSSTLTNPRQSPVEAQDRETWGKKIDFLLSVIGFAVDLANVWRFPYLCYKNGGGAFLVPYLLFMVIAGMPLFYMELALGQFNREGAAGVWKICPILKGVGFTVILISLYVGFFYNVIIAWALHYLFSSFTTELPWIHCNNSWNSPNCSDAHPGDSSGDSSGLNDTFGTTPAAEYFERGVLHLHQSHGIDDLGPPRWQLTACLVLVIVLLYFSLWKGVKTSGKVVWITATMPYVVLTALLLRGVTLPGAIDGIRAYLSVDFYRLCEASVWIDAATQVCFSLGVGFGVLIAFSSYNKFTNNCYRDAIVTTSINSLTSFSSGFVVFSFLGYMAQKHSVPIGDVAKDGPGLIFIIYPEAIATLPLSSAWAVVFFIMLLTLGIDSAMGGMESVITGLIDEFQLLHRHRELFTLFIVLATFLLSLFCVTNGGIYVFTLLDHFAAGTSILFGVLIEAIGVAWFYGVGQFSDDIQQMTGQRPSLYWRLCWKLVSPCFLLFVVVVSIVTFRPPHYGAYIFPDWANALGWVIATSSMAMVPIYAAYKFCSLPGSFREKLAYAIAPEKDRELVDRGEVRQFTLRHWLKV
# TNAP act DEA: activators of human TNAP at intermediate phosphate acceptor | P05186 | purified TNAP, CDP-star luminescence, 100 mM DEA, 30 min; active compounds read high; scale: 0 levamisole-inhibited, 1 vehicle-only enzyme | activation factor at 20 µM | 64,000 tested, under 10 active;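 active means activation factor of at least 2 at 20 µM, relative to controls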
# Cav3 T inh: inhibitors of human Cav3.2 T-type calcium channel; AID 449739; Cav3.2-expressing cells, Fluo-4 calcium fluorescence FDSS; active compounds read low; 4% of 100,000 active; O95180; B-score at 10 µM;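 active means single-dose well whose peak fluorescence ratio is a statistical outlier from its plate by either plate-standardised score or position-corrected B-score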
# PostGolgi ctrl: yeast control strain growth, post-Golgi counter-screen | inhibition, % at 10 µM | efflux-deficient yeast background strain, growth absorbance A615, 16 h | AID 738 | 5% of 98,000 active
# * hit, by the source's call; . = no result shown; [ ] = remark or other dose. Only some compounds are listed: those with a hit (about 8.7% of all), similar ones and a draw of the others. Unless noted, no stated cut-off is given here; in the data, active means inhibition above about 30%; inactive means the rest.
SMILES,Smad3 FoxH1 inh,PostGolgi yeast,DAT uptake mod,TNAP act DEA,Cav3 T inh,PostGolgi ctrl
CC1(C)Cc2c(C#N)c(N3CCN(C(=O)c4ccco4)CC3)nc(Cc3ccccc3)c2CO1,-4,3,0.85,0.9,-4.6*,17
COc1ccc(/C=C/C(=O)NC(=S)NCCc2ccc(OC)c(OC)c2)cc1,.,-4,-0.68,.,.,-13
COc1c(Cl)cc(-c2noc(C)c2C(=O)NCCc2ccc(C)cc2)cc1Cl,-6,2,0.18,.,-1.4,37*
O=C(Nc1ccccc1)N(Cc1ccccc1)CC(O)C(F)(F)F (stereo not given),.,-9,-0.055,.,0.28,12
O=C(c1ccco1)N1CCN=C1SCc1ccccc1F,-10,0,-0.56,0.9,0.26,5
CC(C)c1ccc(C(=O)CSc2n[nH]c(-c3ccncc3)n2)cc1,-4,95*,-0.29,.,2.3,63*
N#Cc1c(C(F)(F)F)cc(-c2ccccc2)nc1SCc1nc(N)nc(N2CCOCC2)n1,3,-2,-0.048,0.9,-0.96,45*
O=C(CN1CCN(S(=O)(=O)c2ccc(Br)cc2)CC1)Nc1ccc(F)cc1,-8,4,-0.014,1,.,7
O=C(N/N=C/c1ccco1)c1cc(-c2cccc3ccccc23)n[nH]1,7,-1,0.1,.,-6.2*,14
Cc1ccc2c(c1)[nH]c1c(N3CCN(Cc4ccccc4)CC3)ncnc12,-1,0,1.1,1.1,-4.9*,14
CCOc1ccccc1OCCCCCc1c(C)n[nH]c1C,5,-6,0.61,1.1,-3.6*,12
O=C(Nc1ccc(-c2csc(Nc3ccccc3)n2)cc1)c1cccc(C(F)(F)F)c1,.,.,0.32,.,-0.15,.
COC(=O)c1ccc(CSc2ccc3nnc(-c4cccc(F)c4)n3n2)o1,7,-5,-0.036,0.9,1.2,41*
Cn1cccc1C(=O)NC(=O)CSc1nc2ccccc2s1,2,-2,-0.14,0.9,-0.13,8
O=C(Nc1ccc2sccc2c1)c1ccc(Cl)s1,-4,21,0.31,1.2,-0.7,1
COc1cccc(NC(=S)NCCC(c2ccccc2)c2ccccc2)c1,.,-12,0.83,.,-6.9*,16
Cc1nonc1NC(=O)CSc1nnc(-c2ccoc2C)n1-c1cccc(Cl)c1,3,.,-0.18,.,-4.4*,.
CCOC(=O)C1=C(c2ccccc2)N(C)C(=O)NC1c1ccc(OC(F)F)c(OC)c1 (stereo not given),-5,-1,1.5,0.9,-8.6*,8
CCCCc1ccc(CC2S/C(=C(\C#N)C(=O)N3CCOCC3)N(c3ccccc3)C2=O)cc1 (stereo not given),8,-6,1.3,.,-3.9*,37*
Cc1cc2c(n1-c1ccc(Cl)cc1)CC(C)(C)CC2=O,-2,4,-0.19,.,-0.75,36*
Cc1noc(C)c1COc1cccc(C(=O)OC(C)C(=O)Nc2ccc3c(c2)OCO3)c1 (stereo not given),.,-5,0.47,.,-3.2,-2
COCC(=O)n1nc(NCc2ccc(OC)cc2)nc1NCc1ccc(OC)cc1,13,49*,0.53,1,-8.9*,87*
CCn1cc(S(=O)(=O)CC(=O)NC2CCCCC2)c2ccccc21,9,9,-0.9,1,0.98,42*
Nc1nc2c(c(=O)[nH]1)CN(CCCN1CCOCC1)CN2,72*,.,.,.,.,.
CCC(=O)N1CCN=C1SCc1ccccc1Cl,-5,-3,1.4,1,-1.6,-8
SMILES,Smad3 FoxH1 inh,PostGolgi yeast,DAT uptake mod,TNAP act DEA,Cav3 T inh,PostGolgi ctrl
C=CCn1c(SCC(=O)N2CCc3ccccc3C2)nc2ccccc2c1=O,.,-6,1.2,.,-2.3,49*
CCOC(=O)C1CCN(C(=O)c2oc3ccc(S(=O)(=O)N4CC(C)CC(C)C4)cc3c2C)CC1 (stereo not given),4,2,0.65,0.9,-5.9*,5
O=C(CC12CC3CC(CC(C3)C1)C2)NCCN1CCOCC1,-9,4,0.017,0.9,0.25,2
CCOC(=O)N1CCN(C(=O)c2oc3ccc(S(=O)(=O)N4CC(C)CC(C)C4)cc3c2C)CC1 (stereo not given),7,7,0.82,0.9,-2.3,10
C=CCn1c(SCc2c(C)noc2C)nc2cc(C(=O)O)ccc2c1=O,5,-2,-0.79,0.9,-0.11,3
CCc1ccc(N(C(=O)Cc2cccs2)C(C(=O)NC2CCCCC2)c2cn(C)nc2C)cc1 (stereo not given),.,0,0.051,.,-1.2,9
CC(C)(C)n1nnnc1C(c1cccs1)N1CCCc2ccccc21 (stereo not given),10,18,-0.16,0.9,-5.9*,21
O=C(c1ccco1)N1CCN(CCOCCOc2cccc3ccccc23)CC1,1,1,0.97,0.9,-0.42,6
O=C(Nc1cccc(Cl)c1)Nc1ccccc1C(=O)NCc1ccco1,2,-7,-0.21,.,-0.31,-1
Oc1ccc(Br)cc1CNn1cnnc1,9,-8,-0.97,0.9,-3.8*,2
NC(=O)C1=C[C@H](c2ccccc2)C[C@H](OCc2ccc(CO)cc2)O1,.,.,-0.96,.,0.38,.
O=C(NCc1ccc(F)cc1)C(=O)NCC1OCCN1C(=O)c1ccc(Cl)cc1 (stereo not given),.,.,2.4*,.,1.6,.
CC(C)c1nc2ccccc2n1CCC(=O)O,-5,5,-0.95,.,0.36,0
Cc1c2cc(O)c(=O)cc-2oc2cc(O)c(O)cc12,.,-6,-0.23,.,-3.9*,12
Cc1ccc(OCC(=O)c2c(O)c3ccccc3oc2=O)cc1C,2,4,0.91,.,-8.3*,1
CCCCC(NC(C)=O)c1nc2ccccc2n1CCC (stereo not given),.,3,0.002,0.9,0.96,-1
Cc1ccc(CSc2nnc(-c3ccc4c(c3)OCO4)o2)cc1,13,-3,-0.23,.,-0.038,7
COc1ccc(C(=O)c2ccc(Cl)cc2)cc1,-9,0,0.47,.,0.31,1
COc1cccc(Cn2nnc(C(=O)NCc3ccc(F)cc3)c2N)c1,-3,-7,-0.011,1.1,-3.6,9
Cc1cccc(NC(=O)C2CCCN2C(=O)OCC(C)C)c1C (stereo not given),-1,-3,-1.3,0.8,-0.015,35*
N#C/C(=C/c1ccc2c(c1)OCO2)C(=O)NCCc1c[nH]c2ccccc12,.,8,0.68,.,-0.87,36*
CC(C)CCN1C(=O)c2ccc(C(=O)NCc3ccco3)cc2C1=O,3,-1,0.072,0.9,.,11
O=C(NCC1CCCO1)c1ccccc1-c1nc(-c2ccccc2)no1 (stereo not given),9,0,-0.7,0.9,-0.53,3
CC(C(=O)N1c2ccccc2Sc2ccccc21)n1nnc(-c2cccs2)n1 (stereo not given),9,5,-0.52,0.9,-7*,32*
CCN(CC)CCN1C(=O)C(=O)/C(=C(/O)c2ccc(OC)cc2)C1c1ccco1 (stereo not given),.,15,.,1,.,-3
COc1cccc(/C=N/NC(=O)c2cc(-c3cccn3C)n[nH]2)c1,.,4,0.29,.,-2.1,4

# Assay outcomes (PubChem)
